High-throughput results as filed in PubChem.
KB-3-1 cytotox – qHTS assay for MDR1-selective chemotherapeutics: Primary screen using the parental adenocarcinoma cell KB-3-1; Potency, µM (top dose mostly 46.1 µM), hits mostly cytotoxic; KB-3-1 viability, CellTiter-Glo ATP luminescence, 72 h; hit rate 1.4% among 400,000; AID 1347075, 2019; also: % is scaled to controls: 0 for no effect and ±100 for the full control effect; nearly all actives have a fitted effect of over 60% in size
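Parental KB-3-1 adenocarcinoma cells in phenol-red-free DMEM with 10% FBS were pin-treated with compounds at several concentrations, incubated 72 h at 37 °C, and viability read by CellTiter-Glo luminescence; concentration-effect curves were fitted after normalization.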
KB-V1 MDR tox – qHTS assay for MDR1-selective chemotherapeutics: Primary screen using the drug-selected MDR subline cells KB-V1. KB-V1 MDR cells viability, CellTiter-Glo, 72 h. Potency, µM (titrated, usually from 46.1 µM), most hits filed as cytotoxic. hit rate 3.4% among 400,000; also: % is scaled to controls: 0 for no effect and ±100 for the full control effect; nearly all actives have a fitted effect of over 60% in size
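Drug-selected KB-V1 cells, grown in DMEM lacking phenol red with 10% FBS, receive compound titrations; after three days at 37 degrees C, surviving cell ATP is quantified by CellTiter-Glo luminescence and responses normalized and curve-fitted.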
HT1080 IDH1KD tx – qHTS for induction of synthetic lethality in tumor cells producing 2HG: qHTS for the HT-1080-IDH1KD cell line. Potency, µM (highest dose often 46.1 µM), for the others: at the top dose activity, negative = toxicity, actives largely listed as cytotoxic. hit rate 2% among 360,000. HT-1080 IDH1 knockdown viability, ATP luminescence, 48 h;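 also: 0% = DMSO wells and -100% = cell-free medium wells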
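% activity derives from luminescence (CellTiter-Glo), normalised to DMSO and no-cell wells. HT-1080-IDH1KD cells, 750/well, had 48 h compound exposure at 37 °C.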
SW480 rerep – A quantitative high throughput screen for small molecules that induce DNA re-replication in SW480 colon adenocarcinoma cells; SW480 DNA re-replication, Hoechst DNA content imaging, 48 h; Potency, µM (doses to about 46.1 µM), for the others: top-dose re-replication activation, hits mostly activators; hit rate 1.8% among 340,000; also: % of control where 0% means no effect; nearly all actives have a fitted effect of over 55% in size
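DNA re-replication was detected as more nuclei of elevated Hoechst intensity after 48 hr exposure to compound (23 nL pinned per well of 250 cells).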
MCF10A rereplic – A quantitative high throughput screen for small molecules that induce DNA re-replication in MCF 10a normal breast cells. hit rate 2.9% among 350,000. MCF 10A DNA re-replication, Hoechst nuclear intensity, 48 h. Potency, µM (titrated, usually from 46.1 µM), without a hit: top-dose activity, positive = re-replication, usual class: activators. AID 624296, 2012; also: % of control where 0% means no effect; nearly all actives have a fitted effect of over 50% in size
HT1080-NT tox – qHTS for induction of synthetic lethality in tumor cells producing 2HG: qHTS for the HT-1080-NT fibrosarcoma cell line | HT-1080-NT fibrosarcoma viability, CellTiter-Glo ATP luminescence, 48 h | Potency, µM (highest dose often 46.1 µM), for inactives: at the top dose activity, negative = less viability, usual class: cytotoxic | hit rate 1.6% among 360,000;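 also: NT is the 2HG producing partner of a matched IDH1 knockdown line; 0% = DMSO-treated cells and -100% = media-only wells without cells; nearly all actives have a fitted effect of over 55% in size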
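HT-1080-NT fibrosarcoma cells (2HG-overproducing), 750 cells/well in RPMI with 5% FBS, dosed after 2 h and incubated 48 h at 37C. CellTiter-Glo luminescence normalized to DMSO and no-cell wells; concentration-response curves fitted and classed.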
The depositor's hits bear a star; i = inactive; u = inconclusive; x = no result given; [ ] = remark or other dose. Hits are enriched below; roughly 7.9% of the tested compounds scored in any of these assays. Calls follow the shape of the dose curve; as a rule, active = well fitted curve in the direction sought with a large enough effect; inconclusive = small, poorly fitted or top-dose-only effect, or another doubt; inactive = no such curve, though single readings can be large; an effect the other way counts as inactive or inconclusive. Potency is read from the fitted curve at half-maximal effect.

SMILES	KB-3-1 cytotox	KB-V1 MDR tox	HT1080 IDH1KD tx	SW480 rerep	MCF10A rereplic	HT1080-NT tox
Cc1[nH]nc(C(F)(F)F)c1N=NN1CCOCC1	u	u	u	u	3.7µM*	u
CCOc1ccccc1CNC(=O)CCCN1C(=O)c2cccnc2Oc2ccc(Cl)cc21	i	i	x	x	x	x
CCOC(=O)c1ccc(NC(=O)c2ccc(-c3cccc(Cl)c3C)o2)cc1	i	i	x	x	x	x
CCCOc1nc2c(c(=O)n(C)c(=O)n2C)n1Cc1cccc2ccccc12	i	5.8µM*	7%	10%	18%	10%
Cc1c(C(=O)c2no[n+]([O-])c2C(=O)c2cnn(C)c2C)cnn1C	u	i	u	u	11µM*	u
COc1cccc(NC(=O)C2=C(C)C(=O)OC23CCN(C(C)=O)CC3)c1	i	u	x	x	x	x
COc1ccc(-c2cc(C(=O)Nc3c(C)n(C)n(-c4ccccc4)c3=O)no2)cc1	i	i	18%	-68%	9%	2%
COc1ccccc1NC(=S)N(Cc1ccco1)Cc1cc2cc(C)cc(C)c2[nH]c1=O	6.5µM*	2.9µM*	u	21µM*	13µM*	u
CC1(Cc2ccccc2Cl)C(=O)Nc2ccc(OC(F)(F)F)cc21 (stereo not given)	i	i	29µM*	x	x	u
CCOC(=O)c1ccc(NC(=O)c2ccc3c(c2)c(C)c(C)n3Cc2ccc(F)cc2)cc1	i	i	x	x	x	x
Clc1ccc(Br)c(-c2nc3ccccc3[nH]2)c1	i	i	-3%	x	x	-2%
CCN(CCCNC(=O)c1nn(-c2ccc(OC)cc2)c(=O)c2c1c1ccccc1n2C)c1ccccc1	i	i	x	x	x	x
CCOC(=O)c1cc2c(nc1C)-c1cc(Cl)cc(Cl)c1OC2O (stereo not given)	i	i	-16%	u	18µM*	-26%
N#Cc1ccccc1NS(=O)(=O)c1ccc(N2CCCCS2(=O)=O)cc1	i	i	x	x	x	x
CC(=O)N(CCC(c1ccco1)C(C)C)Cc1ccc(Cl)cc1 (stereo not given)	i	u	-14%	-3%	4.1µM*	-10%
CC(=O)N1CCOc2cc(S(=O)(=O)N(C)Cc3ccccc3)c(Cl)cc21	i	u	x	x	x	x
CN(Cc1ccccc1)C(=O)c1cc(-c2ccc(Br)cc2)on1	u	15µM*	-26%	2%	-3%	9%
CC1(C)CCC[C@]2(C)[C@H]3Cc4cc(O)ccc4O[C@]3(C)CC[C@@H]12	i	i	u	10%	12µM*	u
O=c1[nH]c(=O)n(C2OC(CO)C(O)C2O)cc1F (stereo not given)	21µM*	21µM*	0.92µM*	1µM*	u	10µM*
N#Cc1c(C(F)(F)F)cc(-c2cccs2)nc1SCc1ccccc1F	i	u	x	x	x	x
CN(c1ccccc1)S(=O)(=O)c1cccc(NC(=O)Cn2cnc3ccccc3c2=O)c1	u	23µM*	-9%[9.24 µM]	-2%	11%	-20%
COc1ccccc1-c1cc2nc(-c3ccccc3)cc(N3CCN(C(=O)c4ccco4)CC3)n2n1	16µM*	u	4%	x	x	0%
COc1ccc(Br)cc1C(=O)Nc1cccc(NC(=O)c2ccco2)c1	i	9.2µM*	-10%	-9%	5%	-18%
COc1ccc(S(=O)(=O)N2CCc3ccccc32)cc1C(=O)Nc1ccc(NC(C)=O)cc1	i	i	-25%	u	23µM*	u
CCOC(=O)C1=CCN(S(=O)(=O)c2ccccc2F)C1c1cccc(C)c1 (stereo not given)	i	i	-16%	x	x	-2%
SMILES	KB-3-1 cytotox	KB-V1 MDR tox	HT1080 IDH1KD tx	SW480 rerep	MCF10A rereplic	HT1080-NT tox
CC(C)(C)c1ccc(OCc2ccc(C(=O)Nc3cccnc3)o2)cc1	u	u	u	u	23µM*	u
CCc1cccc(NC(=O)C2Cc3ccccc3N2C(=O)c2ccccc2)c1 (stereo not given)	i	i	x	x	x	x
CC(=O)N(c1ccccc1C)C1CCCC1	i	i	8%	-14%	14%	13%
O=C(Nc1cnn(Cc2ccc(F)cc2)c1)c1cnccn1	i	i	15%	-5%	u	9%
CC1=C(C(=O)Nc2ccc(Cl)cc2)C(c2ccncc2)C(C#N)=C(SCC(N)=O)N1 (stereo not given)	i	i	-1%	-10%	-7%	-8%
CSc1ccc(Cn2c(C)c(C(=O)NCc3cccc(C)c3)sc2=O)cc1	i	9.2µM*	u	x	x	-9%
O=C(N/N=C/c1ccc(Br)s1)c1ccncc1	i	i	-16%	10µM*	u	-22%
O=C(c1cc2nc(-c3ccc(F)cc3)cc(C(F)(F)F)n2n1)N1CCCCC1c1cccnc1 (stereo not given)	3.3µM*	u	18µM*	u	u	u
O=C(Nc1ncc(Br)s1)C(Cc1ccccc1)n1cccc1 (stereo not given)	i	i	-26%	10%	19%	26µM*
NC(=O)c1ccccc1OCC(=O)N1CCc2ccccc2C1	i	u	-3%	10µM*	2%	-3%
Cc1ccc(-n2cc(CN3CCN(Cc4nccn4C)CC3)c(-c3ccc(F)cc3)n2)cc1	i	i	u	4%	7%	u
Nc1ccccc1C(=O)NNC1=C(C(=O)C(F)(F)F)CCC1	u	i	u	u	8%	-21%
Cc1nn(CCC(=O)NNC(=S)Nc2ccccc2)c(C)c1Br	i	i	14%	u	u	u
COc1ccc(C2C(C(=O)Nc3cccc(OC)c3)c3ccccc3C(=O)N2C)cc1 (stereo not given)	i	u	3%	-11%	5%	-3%
COc1ccc(-c2cc(C#N)nc(Oc3ccc(Cl)cc3)n2)cc1	i	i	-1%	21%	13%	6%
CC(NCCc1ccc(S(N)(=O)=O)cc1)C(=O)NCCc1ccc(F)cc1 (stereo not given)	i	i	0%	-7%	4%	0%
COc1ccccc1NC(=O)Nc1nc(C(N)Cc2ccc(C(F)(F)F)cc2)cs1 (stereo not given)	u	i	x	x	x	x
FC(F)(F)c1cccc(Sc2cc(C(F)(F)F)nc(-c3ccccn3)n2)c1	u	16µM*	-10%	-11%	-180%[0.0737 µM]	-1%
